This passage reports binding signal results from publication PMC7819943, “Rice protein-binding microarrays: a tool to detect cis-acting elements near promoter regions in rice”.

The full ranking holds about 68,000 sequences; the median of “fluorescence intensity (a.u.)” is about 9,100, and the highest 2% start at about 16,000. Many of the other results were omitted from the sample, so the highest values are more common in it than they were.

Sequence of OsWRKY34 (Q0JBA9 entry or part of it): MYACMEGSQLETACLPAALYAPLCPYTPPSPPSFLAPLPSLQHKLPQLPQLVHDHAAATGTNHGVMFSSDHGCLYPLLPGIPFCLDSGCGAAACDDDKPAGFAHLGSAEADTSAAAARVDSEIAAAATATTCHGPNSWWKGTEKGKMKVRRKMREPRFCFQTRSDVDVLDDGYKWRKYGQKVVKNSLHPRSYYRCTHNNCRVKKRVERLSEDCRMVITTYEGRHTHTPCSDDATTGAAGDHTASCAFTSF

This assay addresses OsWRKY34 (Oryza sativa, UniProt Q0JBA9 1-250). Description: protein-binding microarray (RPBM); PBS, 2% BSA, 51.3 ng/ul salmon testes DNA, 50 uM zinc acetate, 200 nM TF, 25 C, 1 h; high values mean tight binding. The note with it: protein: recombinant; tags: N-terminal polyhistidine and DsRed monomer fusion (pET32a); label: CyDye5-dUTP incorporated in the synthesized complementary strand; 3' TTTTT single-stranded linker to array surface; dsDNA, one strand shown. Put shortly:
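Per-feature fluorescence intensity (arbitrary units), read on an Axon 4000B scanner, is the binding signal. Transcription factors carrying an N-terminal polyhistidine tag and DsRed fusion were expressed in E. coli BL21-CodonPlus and purified on Ni–NTA. A custom Agilent array, made double-stranded by primer extension with Cy5-dUTP and blocked with 2% BSA, was incubated with 200 nM protein in PBS, 2% BSA, salmon testes DNA and 50 µM zinc acetate at 25 °C for 1 h and then washed.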
Regarding “TGTATCTCAAATTCTTTCAGTTGGTTTTGTGCTCTTTTTACGGAGTCACCTAGTGCAG”, the binding signal was 8920 fluorescence intensity (a.u.).
With “CGCCTGCCTGCCGCCACCGCCACTCCACTTTGCTTCACCGCGGAGTCACCTAGTGCAG” the figure was 9570 fluorescence intensity (a.u.); with “GTAAGTGTGTGTTCAGTGATGGCTATCGGTGGGTGGGTGGCGGAGTCACCTAGTGCAG”, 16600 fluorescence intensity (a.u.); with “TTCTGGATCTTGACTCTTGACCAGTTCATCCACACGTGTGCGGAGTCACCTAGTGCAG”, 8540 fluorescence intensity (a.u.).
Then “GCAGCTCTACTGTTTTCCGCTTCCATCTTCTTCCTTTCTTCGGAGTCACCTAGTGCAG”, with 16700 fluorescence intensity (a.u.); and “CTTCTTATCTCCCATATCTTAGGGTGTGTTTCGTTTTATGCGGAGTCACCTAGTGCAG”, with 8050 fluorescence intensity (a.u.).
Take “CTTTCTTTGACTGTTGCCTTTTATTTTGTGCAGGTTGTATCGGAGTCACCTAGTGCAG”: the binding signal is 11300 fluorescence intensity (a.u.).
With “CTGGGAGGGAGGGGAGGGAGCGCCGCCTTTGCCACTATCGCGGAGTCACCTAGTGCAG” the figure was 16900 fluorescence intensity (a.u.).
Then “AGATACATACGCCCACCCGCCGCGCCCACTTCCGTCCAAACGGAGTCACCTAGTGCAG”, with 8490 fluorescence intensity (a.u.); and “TTGATTTTGCTCGTGGTGTGTGTTTGTGTTTGGTATGGTTCGGAGTCACCTAGTGCAG”, with 18400 fluorescence intensity (a.u.).
Then “TTGGTGCTGTTGGTGCGTGGGTGGTGGTATAATTTTCTTTCGGAGTCACCTAGTGCAG”, with 11900 fluorescence intensity (a.u.).
“TGGTTTGGTTGTGGTAGATCTTTTTTACTTATTGCTACCACGGAGTCACCTAGTGCAG”: the binding signal is 15800 fluorescence intensity (a.u.).
Then “CGCCGTTGACTTTTTGTTTAACGTTTGACCATTTGTCTTACGGAGTCACCTAGTGCAG”, with 24400 fluorescence intensity (a.u.).
For the sequence “TACTGTATAGTTGTTACAACTTCCTTTTTAATTATTCAATCGGAGTCACCTAGTGCAG”, the binding signal was 8060 fluorescence intensity (a.u.).
With “AACCCACAATTACGCGGCGGTGCATTCTCGTTGCTTTGACCGGAGTCACCTAGTGCAG” the figure was 11400 fluorescence intensity (a.u.); with “GTGCTGGAGGGAGGGAACGGGGAACGTGGCAACTGACACGCGGAGTCACCTAGTGCAG”, 9030 fluorescence intensity (a.u.); with “CTTAGCTCGTATGTAGACTTTTGATGGCTTAATCCTATTTCGGAGTCACCTAGTGCAG”, 8550 fluorescence intensity (a.u.).
With “TCTTGCGACGATCGTGTGGGGTGGGTTCGTGTGCTCTCTCCGGAGTCACCTAGTGCAG” the figure was 19500 fluorescence intensity (a.u.); with “ACACCGTTGACTTTTTAGTACGTATTTGACCATTCGTCTTCGGAGTCACCTAGTGCAG”, 36700 fluorescence intensity (a.u.); with “CGGTAGGCGTACGTGGAGACCGGTGGAATTCGTCAAAACCCGGAGTCACCTAGTGCAG”, 55000 fluorescence intensity (a.u.).
Then “GATTTAGCCAGTATAATTTGGCTTCTTACCTATCCATTTTCGGAGTCACCTAGTGCAG”, with 9130 fluorescence intensity (a.u.); and “GGCGGCCAGATCCGGGGCTGGGGAGGCGACGGCGGCGGGGCGGAGTCACCTAGTGCAG”, with 8710 fluorescence intensity (a.u.).
For the sequence “TCCTCCTGTCTCTGCCTCTGCTCGGCTAGTCTAGTGTACTCGGAGTCACCTAGTGCAG”, the binding signal is 8810 fluorescence intensity (a.u.).
As to “AGATGACGCCATTGACTTTTTCTCACATGTTTGACCATTCCGGAGTCACCTAGTGCAG”, the binding signal is 15800 fluorescence intensity (a.u.).
“CTCCATTCTTGTTTGTTCCTTCTTTGCTTTCAGCTGCTTTCGGAGTCACCTAGTGCAG”: the binding signal is 15000 fluorescence intensity (a.u.).
For “CTCCTCTAACGTACCATAGAGGGACATACGTTTCTGATGTCGGAGTCACCTAGTGCAG”, the binding signal is 8720 fluorescence intensity (a.u.).
With “CTACATGGGTGTTGACTCATTTTATTTATCTTTTTCTCCACGGAGTCACCTAGTGCAG” the figure was 10300 fluorescence intensity (a.u.); with “CAATTATTACAGGCGGCCAGCGCCTCATGGCTTTTACCTTCGGAGTCACCTAGTGCAG”, 8660 fluorescence intensity (a.u.).
Then “AGCTGGCGGCTGGCGGGTGGTGGTGGTGGCTGGCGGCGGGCGGAGTCACCTAGTGCAG”, with 13900 fluorescence intensity (a.u.); and “GTTCCCAACGGTCACCTCGTCGTCGTTGCCAAATCTGCCACGGAGTCACCTAGTGCAG”, with 8670 fluorescence intensity (a.u.).
Then “TCTCCCCTTTCTGCTTCTGCTGCTTCTCCCTTTCCCTCTCCGGAGTCACCTAGTGCAG”, with 8200 fluorescence intensity (a.u.); and “CTAGCTTTGAGGTGGAGGTGGTGGTGGAGGAGGAGGAGGACGGAGTCACCTAGTGCAG”, with 12600 fluorescence intensity (a.u.); and “AAATTTGAAGTAGTTTGACTTTGACCAAAGTCAAAACATCCGGAGTCACCTAGTGCAG”, with 17600 fluorescence intensity (a.u.).
Turning to “TACTTACTCCCTCCGTATTTTAATGTATGACGCCGTTGACCGGAGTCACCTAGTGCAG”, the binding signal is 14200 fluorescence intensity (a.u.).
For the sequence “TCCATCAGTTTTGTGAACTCTGTCTGTCACTCGCTCAGCACGGAGTCACCTAGTGCAG”, the binding signal is 8940 fluorescence intensity (a.u.).
With “GCAACTTTTTTTCCAAATGTTTGGCATCTGGTGTGTCATCCGGAGTCACCTAGTGCAG” the figure was 8040 fluorescence intensity (a.u.).
With “AACTCACTCTCGCGTTCGCGTCGTCTCCGGCCTTTTCTTGCGGAGTCACCTAGTGCAG” the figure was 8870 fluorescence intensity (a.u.).
With “ATGTAGGGGTTCCTGCTGCTGCTGTTCTGCCCATTCAACACGGAGTCACCTAGTGCAG” the figure was 8880 fluorescence intensity (a.u.); with “AGGCGAGCGAGACGGCGGCGGGCGGGCGGGGCGGGCGACGCGGAGTCACCTAGTGCAG”, 14800 fluorescence intensity (a.u.); with “GTGTGTGCTGTGGTGGAGAGGAGAAAGGGAGGAAGAAGAGCGGAGTCACCTAGTGCAG”, 8140 fluorescence intensity (a.u.).
Regarding “ACGAATGGTCAAACATGTGAGGAAAAGTCAACGGCGTCATCGGAGTCACCTAGTGCAG”, the binding signal is 13400 fluorescence intensity (a.u.).
As for “TGTGCCGCTCCGTCGTGCTCTTCGTCGCGCCACTCATCCTCGGAGTCACCTAGTGCAG”, the binding signal is 9080 fluorescence intensity (a.u.).
Regarding “ACCGACCTACTTAATTGCCTCCTGCCAAAATGACCCTTTACGGAGTCACCTAGTGCAG”, the binding signal was 9140 fluorescence intensity (a.u.).
